{"source": "PubChem BioAssay (NCATS)", "note": "Values joined by “and” are separate entries in the source; they are usually repeats but may differ in a detail not shown here. Identical values can stand only once. Results filed as inconclusive are left out. Some compounds were tested as several samples or in several runs, with calls that do not always agree. Active and inactive are the calls of the source. Calls come from the whole dose curve; as a rule, active = well fitted inhibition curve with a large enough effect; inconclusive = small, poorly fitted or top-dose-only effect; inactive = flat fitted curve, though single readings scatter. % is set by controls: 0 for no effect and ±100 for the full control effect; potency is the fitted concentration of half-maximal effect."}
{"tested_on": "HEK293", "assay": "Cytotoxic Profiling of Annotated Libraries Using Quantitative High-Throughput Screening (AID 1296008); note: nearly all actives have a fitted effect of over 60% in size", "details": "Five cell lines viability, CellTiter-Glo ATP luminescence, 48-72 h; max response: hits give low values", "text": "Cell-based phenotypic screening is a commonly used approach to discover biological pathways, novel drug targets, chemical probes and high-quality hit-to-lead molecules. Many hits identified from high-throughput screening campaign are ruled out through a series of follow-up potency, selectivity/specificity, and cytotoxicity assays. Prioritization of molecules with little or no cytotoxicity for a more in-depth downstream evaluation influence the future direction of projects, so cytotoxicity profiling of the screening libraries at early stage is essential for increasing the likelihood of candidate success. […] For the annotated library, we also examined the primary targets and mechanistic pathways regularly associated with cell death. To our knowledge, this is the first study to use high-throughput screening to profile large libraries for cytotoxicity assessment in both normal and cancer cell lines. In summary, the results generated here constitutes a valuable resource for the scientific community and provides insight on identifying cytotoxic compounds with particular mechanisms of action, and prioritizing compounds with suitable cytotoxicity profile for further evaluation.\nA pintool (Kalypsys) was used to transfer 23 nL of compound solution to the 1536-well assay plates. After 48 or 72 hr incubation at 37 degree Celsius, 5% CO2 and 95% humidity, 2.5 uL of CellTiter-Glo (Promega) was dispensed into each well using a dispenser (Aspect Automation, St. Paul, MN) with solenoid valves (Lee Valves, Westbrook CT). Plates were left at room temperature for 10 min before imaging the ATP-coupled luminescence using a ViewLux microplate imager (PerkinElmer, Waltham, MA)."}
{"smiles": "CCOCCOC(C)=O", "max response": "-1.29% (inactive)"}
{"smiles": "O=C1C=CC[C@@H]2[C@H]3CCCN4CCC[C@@H](CN12)[C@@H]34", "outcome": "inactive"}
{"smiles": "C[C@]12Cc3cn[nH]c3C[C@@H]1CC[C@@H]1[C@H]2CC[C@@]2(C)[C@H]1CC[C@]2(C)O", "max response": "-21.8% (inactive)"}
{"smiles": "O=[N+]([O-])c1ncc[nH]1", "max response": "-7.79% (inactive)"}
{"smiles": "CCNC(=O)CC1N=C(c2ccc(Cl)cc2)c2cc(OC)ccc2-n2c(C)nnc21", "note": "(stereo not given)", "max response": "-10.4% (inactive)", "Potency": "6.51 µM (active)", "outcome": "inactive"}
{"smiles": "C=CC(=O)NCNC(=O)C=C", "outcome": "inactive"}
{"smiles": "Cc1ccccc1-n1c(Cn2ncc3c(N)ncnc32)nc2cccc(C)c2c1=O", "outcome": "inactive"}
{"smiles": "CCCCCCCCCCCCCCCC[N+](C)(C)C", "Potency": "5.96 µM (active)"}
{"smiles": "C[C@]12CC[C@H]3[C@@H](CCC4=CC(=O)CC[C@@]43C)[C@H]1CC[C@H]2OC(=O)CCC1CCCC1", "outcome": "inactive"}
{"smiles": "Clc1ccccc1C(c1ccccc1)(c1ccccc1)n1cccn1", "max response": "-5.51% (inactive)"}
{"smiles": "CC(=O)N(C)c1cccc(-c2ccnc3c(C(=O)c4cccs4)cnn23)c1", "max response": "-28% (inactive) and -16.5% (inactive)"}
{"smiles": "Nc1ccc(Cl)cc1", "max response": "4.83% (inactive)"}
{"smiles": "O=C(O)COc1nc(Cl)c(Cl)cc1Cl", "max response": "-3.5% (inactive)"}
{"smiles": "COc1nn(CSP(=S)(OC)OC)c(=O)s1", "Potency": "21.7 µM (active)"}
{"smiles": "CC(C)N(CCNC(=O)CN1CCCC1=O)C(C)C", "max response": "4.1% (inactive) and 1.15% (inactive)"}
{"smiles": "CC(C)(C)NC[C@H](O)c1ccc(O)cc1Cl", "max response": "-9.08% (inactive)"}
{"smiles": "NC1=NC(=O)N2CC12", "note": "(stereo not given)", "Potency": "8.33 µM (active)"}
{"smiles": "c1ccc2c(CN3CCNCC3)cccc2c1", "max response": "-5.02% (inactive)"}
{"smiles": "CN[C@@H]1Cc2cccc3[nH]c(=O)n(c23)C1", "max response": "-16.4% (inactive)"}
{"smiles": "CC(C)N[C@@H]1CCn2c(=O)[nH]c3cccc(c32)[C@@H]1O", "max response": "2.71% (inactive)"}
{"smiles": "CCCCCC[C@H]1C(=O)O[C@H](C)[C@H](NC(=O)c2cccc(NC=O)c2O)C(=O)O[C@@H](C)[C@@H]1OC(=O)CC(C)C", "Potency": "0.469 µM (active)"}
{"smiles": "O=c1[nH]c2ccc(Cl)cc2c(N[C@@H]2CN3CCC2CC3)c1-c1nc2ccccc2[nH]1", "max response": "-122% (inactive)", "Potency": "0.059 µM (active)"}
{"smiles": "CC(C)(O)C=CC(=O)[C@](C)(O)[C@H]1[C@H](O)C[C@]2(C)[C@@H]3CC=C4[C@@H](C=C(O)C(=O)C4(C)C)[C@]3(C)C(=O)C[C@@]12C", "Potency": "1.87 µM (active)"}
{"smiles": "CC(=O)[O][Hg][c]1ccccc1", "Potency": "0.376 µM (active)"}
{"smiles": "O=c1[nH]c2ccccc2n1C1CCN(Cc2ccc(-c3[nH]c4cc5ncnc5cc4nc3-c3ccccc3)cc2)CC1", "Potency": "18.7 µM (active)"}
{"smiles": "O=[N+]([O-])c1c(Cl)c(Cl)cc(Cl)c1Cl", "max response": "4.07% (inactive)"}
{"smiles": "CC(Cc1ccc(O)cc1)NCC(O)c1cc(O)cc(O)c1", "note": "(stereo not given)", "max response": "-1.83% (inactive)"}
{"smiles": "CC=C(C)C(=O)N[C@@H](c1ccccc1)[C@@H](O)C(=O)O[C@H]1C[C@@]2(O)[C@@H](OC(=O)c3ccccc3)[C@@H]3[C@]4(OC(C)=O)CO[C@@H]4C[C@H](O)[C@@]3(C)C(=O)[C@H](OC(C)=O)C(=C1C)C2(C)C", "max response": "-78.1% (inactive)"}
{"smiles": "CCNC(=O)C[C@@H]1N=C(c2ccc(Cl)cc2)c2cc(OC)ccc2-n2c(C)nnc21", "Potency": "5.17 µM (active)"}
{"smiles": "O=C(N[C@@H](COc1ccc2[nH]c(=O)[nH]c2c1)c1ccccc1)c1cccn(Cc2ccc(F)c(F)c2)c1=O", "max response": "-35.2% (inactive) and -9.78% (inactive)"}
{"smiles": "CC(C)(O)C(=O)Nc1ccc([N+](=O)[O-])c(C(F)(F)F)c1", "max response": "-21.8% (inactive)"}
{"smiles": "Cc1ccccc1-n1c(Cn2cnc3c(N)ncnc32)nc2cccc(C)c2c1=O", "outcome": "inactive", "Potency": "1.48 µM (active)"}
{"smiles": "O=C(O)CNC(=O)c1c(O)c2ccccc2n(Cc2ccccc2)c1=O", "outcome": "inactive", "max response": "1.22% (inactive)"}
{"smiles": "Cc1c(C(=O)Nc2cccc(C(F)(F)F)c2)cc(-c2ccccc2)n1CCCN1CCOCC1", "Potency": "14.8 µM (active) and 14.6 µM (active)"}
{"smiles": "O=C1C(I)=CC(=C(c2cc(I)c(O)c(I)c2)c2ccccc2C(=O)O)C=C1I", "max response": "-13.3% (inactive)"}
